# Results as given in PubChem BioAssay (NCATS).
# Records with an inconclusive call do not appear. Where a call stands in place of a potency, no number is given. Calls of active or inactive are those of the source. Calls come from the whole dose curve; as a rule, active = well fitted inhibition curve with a large enough effect; inconclusive = small, poorly fitted or top-dose-only effect; inactive = flat fitted curve, though single readings scatter.
# Test: qHTS for Inhibitors of Plasmodium falciparum (7G8) proliferation (AID 504316); note: nearly all actives have a fitted effect of over 65% in size
# Settings: P. falciparum 7G8 in erythrocytes, SYBR Green DNA, 72 h; series mostly up to 6.7 µM
# Summary of the method: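 Parasite growth measured as SYBR Green DNA fluorescence (ex 485, em 535 nm) after overnight lysis following 72 h culture at 37 °C, 0.3% parasitemia, 2.5% hematocrit. Values normalized against DMSO and 0.29 uM artemisinin controls, with plate-stack correction.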
# Potency is the fitted concentration of half-maximal effect.
row,SMILES,Potency
1,COC/C=C/C1=CC2=CC(=O)C(C)(OC(=O)c3cnc4ccccc4n3)C(=O)C2=CN1CCCCO (configuration not stated),inactive
2,CCN1C(=O)N[C@@H](c2cccs2)C(C(C)=O)=C1C,inactive
3,CC(=O)C1=C(C)N(Cc2ccccc2)C(=O)N[C@H]1c1ccco1,inactive
4,COC(=O)C1=C(C(=O)OC)[C@@H]2N(C)c3ccc(OC)cc3[C@@]23C[C@@H](C(=O)OC)N(S(=O)(=O)c2cccs2)C3=N1,inactive
5,COC(=O)[C@]1(C)C=C[C@@H](C)[C@H](c2ccccc2Br)N1C(=O)C(F)(F)F,inactive
6,CCN1C(=O)[C@@H]2[C@H]3[C@H](O)[C@H](O)CC(=NO[C@@H](C)c4cc(-c5c(C)cc(C)cc5C)no4)[C@@H]3CC[C@H]2C1=O,inactive
7,CC1(C)O[C@@H]2[C@@H](O1)C(c1ccccc1)(c1ccccc1)OP(=O)(O)OC2(c1ccccc1)c1ccccc1,inactive
8,CCCCc1nc2c(c3c1C[C@H](C)OC3)CN(S(=O)(=O)c1ccc(Cl)c3nonc13)CC2,inactive
9,COC(=O)CC=C[C@@H](C)[C@H](OC)c1cc(F)ccc1Br,inactive
10,COC(=O)N[C@@H](c1ccccc1)[C@]1(C(=O)OC)CCCC1=O,inactive
11,COC(=O)CCC(=O)OC1(C)C(=O)C2=CN(c3ccccc3)C(c3ccc(OC)cc3)=CC2=C(Br)C1=O (configuration not stated),inactive
12,COC(=O)CCC(=O)OC1(C)C(=O)C2=CN(Cc3ccc(OC)cc3)C(c3ccc(OC)cc3)=CC2=C(Br)C1=O (configuration not stated),inactive
13,CCCC[C@]12Cc3cc(OC)c(OC)cc3[C@H](O1)C1=C(O2)C(=O)c2ccccc2C1=O,1510 nM (active)
14,COC(=O)c1ccccc1S(=O)(=O)N1CCc2nc(COc3ccccc3)c3c(c2C1)CO[C@@H](C)C3,inactive
15,CCOC(=O)CN1C(=O)N[C@@H](CCc2ccccc2)[C@@H](C(=O)OC)[C@H]1C,inactive
16,COC(=O)[C@@H](NC(=O)N1CCc2nc(-c3ccc(OC)cc3C)c3c(c2C1)CO[C@@H](c1ccccc1)C3)C(C)C,1690 nM (active)

row,SMILES,Potency
1,CCCCC1=CC2=C(c3ccco3)C(=O)C(C)(OC(=O)c3ccc(OC)cc3)C(=O)C2=CN1CCc1c[nH]c2ccccc12 (configuration not stated),inactive
2,COC(=O)CCCC1=CC2=C(c3ccccc3)C(=O)C(C)(OC(=O)C3CCCC3)C(=O)C2=CN1Cc1ccccc1 (configuration not stated),inactive
3,C=C(C)C(=O)c1ccc2c(c1)OCO2,inactive
4,C=CC1=C2C=C(C3CC3)N(Cc3ccco3)C=C2C(=O)C(C)(OC(=O)c2ccco2)C1=O (configuration not stated),inactive
5,COC/C=C/C1=CC2=CC(=O)C(C)(OC(=O)c3cnc4ccccc4n3)C(=O)C2=CN1Cc1ccc2c(c1)OCO2 (configuration not stated),inactive
6,O=C(NS(=O)(=O)c1ccc(F)cc1)O[C@@H]1C(=O)c2cc(Br)ccc2O[C@H]1c1ccc2c(c1)OCO2,inactive
7,C=C(C(C)=O)C(O)c1cccs1 (configuration not stated),inactive
8,CCN1C(=O)N(C)[C@@H](c2ccccc2)C(C(=O)OC)=C1C,inactive
9,CCN1C(=O)N[C@@H](c2cccc(F)c2)C(C(C)=O)=C1C,inactive
10,COC/C=C/C1=CC2=CC(=O)C(C)(OC(=O)c3cnc4ccccc4n3)C(=O)C2=CN1CCOC (configuration not stated),inactive
11,COC(=O)C1=C(C(=O)OC)[C@@H]2N(C)c3ccc(OC)cc3[C@@]23C[C@@H](C(=O)OC)N(S(=O)(=O)c2ccc4c(c2)OCCN4C)C3=N1,inactive
12,CCOC(=O)CN1C(=O)N[C@@H](c2cccc(C(F)(F)F)c2)[C@H](C(=O)OC)[C@H]1C,inactive
13,C=CCOC(=O)N[C@H](C(C(=O)OC)=C(C)NCc1ccccc1)c1ccc(C)cc1,inactive
14,C=C[C@@]1(C)CC[C@H](O)[C@H]2C(=O)CCC[C@H]21,inactive
15,CCN1C(=O)N[C@H](c2ccc(Br)cc2)C(C(=O)OC)=C1C,inactive
16,CCCCC1=CC2=CC(=O)C(C)(OC(=O)CC)C(=O)C2=CN1CCc1c[nH]c2ccccc12 (configuration not stated),inactive
